{"source": "PubChem BioAssay (EPA / NIEHS)", "note": "Some structures have more than one record in an assay (separate samples or runs), and their calls can disagree. Calls of active or inactive are those of the source. How the source made its calls: active means hit-call score of the fitted dose curve at least 0.9, where 1 is the maximum; inactive means score below 0.9.", "data": [{"read-out": "CD38, CD38 (gene 952)", "experiment": "BSK_SAg_CD38: BioMAP Diversity Plus: SAg Assay for CD38 Biomarker Activity (AID 2283087)", "details": "primary human HUVEC with PBMC; actives raise or lower the signal", "protocol": "BSK_SAg is a cell-based, multiplexed-readout assay that uses umbilical vein endothelium and peripheral blood mononuclear cells, a human vascular primary cell co-culture, with measurements taken at 24 hours after chemical dosing in a 96-well plate.BSK_SAg_CD38 is one of 10 assay component(s) measured or calculated from the BSK_SAg assay. It is designed to make measurements of enzyme-linked immunosorbent assay, a form of binding reporter, as detected with fluorescence intensity signals by Enzyme-linked immunosorbent assay technology.Data from the assay component BSK_SAg_CD38 was analyzed into 1 assay endpoint. This assay endpoint, BSK_SAg_CD38, was analyzed with bidirectional fitting relative to DMSO as the negative control and baseline of activity. Using a type of binding reporter, gain or loss-of-signal activity can be used to understand changes in the signaling as they relate to the gene CD38. Furthermore, this assay endpoint can be referred to as a primary readout, because this assay has produced multiple assay endpoints where this one serves a signaling function. To generalize the intended target to other relatable targets, this assay endpoint is annotated to the cytokine intended target family, where the subfamily is other cytokine.\nThe levels of cell surface (or secreted, indicated by the prefix \"s\") biomarker endpoints were measured by ELISA. Overt cytotoxicity to cells in confluent adherent cultures (all systems other than the BT system) was assessed by measuring total protein levels using sulforhodamine B (SRB) staining in parallel cultures at the time of biomarker measurements, indicated as SRB endpoints. For proliferation assays for adherent cell types, individual cell types are cultured at sub-confluence and relative cell numbers quantified by SRB staining at time points optimized for each system (48 h: 3C and CASM3C systems; 72 h: BT and HDF3CGF systems; 96 h: SAg system). SRB was performed by staining cells with 0.1% SRB after fixation with 10% TCA and reading wells at 560 nm.Viability and proliferation of PBMC (T cells) was quantified by Alamar Blue reduction for the SAg and BT systems. For PBMC viability (referred to as PBMC Cytotoxicity within the assay endpoint names), cells were plated (75,000/well in a 96-well plate) and then chemical samples added for 1 h before addition of activators, SEB and TSST-1 (20 ng/mL final concentration each). Cells were incubated for 90 h. Then, Alamar Blue (20 uL/well) (Invitrogen, Cat DAL1100) was added for 6 h, and the plates were read with a fluorescence microplate reader at 546/580 nm (excitation/emission). For PBMC proliferation, cells were plated and activated as above but incubated for only 16 h prior to addition of Alamar Blue. Plates were read after 6 h.", "values": [{"smiles": "CCCC(CCC)C(=O)O", "outcome": "inactive"}, {"smiles": "O=C(O)[C@H](O)[C@@H](O)C(=O)O", "outcome": "inactive"}, {"smiles": "CC[C@H](C)C(=O)O[C@H]1C[C@H](O)C=C2C=C[C@H](C)[C@H](CC[C@@H](O)C[C@@H](O)CC(=O)O)[C@H]21", "outcome": "inactive"}, {"smiles": "OCCOCCOCCO", "outcome": "inactive"}, {"smiles": "Nc1ccn([C@@H]2O[C@H](CO)[C@@H](O)[C@@H]2O)c(=O)n1", "outcome": "inactive"}, {"smiles": "C[Si](C)(C)C(F)(F)C(F)(F)C(F)(F)F", "outcome": "inactive"}, {"smiles": "C[C@@H](Oc1ccc(CNC(=O)c2cccnc2Oc2ccc3c(c2)OCO3)c(F)c1)C(=O)O", "outcome": "inactive"}, {"smiles": "NCC(F)(F)C(F)(F)C(F)(F)C(F)(F)F", "outcome": "inactive"}, {"smiles": "CC(C)c1nnc2ccc(-c3ocnc3-c3cc(F)ccc3F)cn12", "outcome": "inactive"}, {"smiles": "CCCCCCOC(=O)CC(CC(=O)OCCCCCC)(OC(=O)CCC)C(=O)OCCCCCC", "outcome": "inactive"}, {"smiles": "OCCNCCO", "outcome": "inactive"}, {"smiles": "CCOC(N)=O", "outcome": "inactive"}, {"smiles": "C=CCc1cc(S(=O)(=O)c2ccc(O)c(CC=C)c2)ccc1O", "AC50": "14.5 µM (active)"}, {"smiles": "Cc1cccc(O)c1C", "outcome": "inactive"}, {"smiles": "O=C(Cl)C(F)(F)C(F)(F)C(F)(F)C(=O)Cl", "outcome": "inactive"}, {"smiles": "CCCOc1ccc(S(=O)(=O)N2CCN(CC)CC2)cc1-c1nc2c(CC)n(Cc3ccccn3)nc2c(=O)[nH]1", "outcome": "inactive"}, {"smiles": "CCc1cccc(CC)c1N", "outcome": "inactive"}, {"smiles": "NNC(=O)c1ccncc1", "outcome": "inactive"}, {"smiles": "OCCC(F)(F)C(F)(F)C(F)(F)C(F)(F)F", "outcome": "inactive", "AC50": "0.234 µM (active)"}, {"smiles": "OC[C@H]1O[C@@H]2O[C@H]3[C@H](O)[C@@H](O)[C@@H](O[C@H]4[C@H](O)[C@@H](O)[C@@H](O[C@H]5[C@H](O)[C@@H](O)[C@@H](O[C@H]6[C@H](O)[C@@H](O)[C@@H](O[C@H]7[C@H](O)[C@@H](O)[C@@H](O[C@H]1[C@H](O)[C@H]2O)O[C@@H]7CO)O[C@@H]6CO)O[C@@H]5CO)O[C@@H]4CO)O[C@@H]3CO", "outcome": "inactive"}, {"smiles": "c1ccc2cc3ccccc3cc2c1", "outcome": "inactive"}, {"smiles": "O=S1(=O)CCCO1", "outcome": "inactive"}, {"smiles": "CCn1nc(C)c2c1C(=O)NCC(c1ccc(O)cc1)=N2", "AC50": "8.91 µM (active)"}, {"smiles": "FC(F)(F)COC(OCC(F)(F)F)OCC(F)(F)F", "outcome": "inactive"}, {"smiles": "OCC(CO)(CO)CO", "outcome": "inactive"}, {"smiles": "CCCCCOC(C)=O", "outcome": "inactive"}, {"smiles": "FC(F)=C(F)C(F)(F)C(F)(F)C(F)(F)C(F)(F)C(F)(F)C(F)(F)F", "outcome": "inactive"}, {"smiles": "NC(=O)NN=Cc1ccc([N+](=O)[O-])o1", "outcome": "inactive"}, {"smiles": "Cc1nc(-c2ccccn2)ncc1C(=O)Nn1cc(C)c2cc(F)ccc21", "outcome": "inactive"}, {"smiles": "OCc1ccccc1", "outcome": "inactive"}, {"smiles": "OC[C@H]1O[C@@](CO)(O[C@H]2O[C@H](CO)[C@@H](O)[C@H](O)[C@H]2O)[C@@H](O)[C@@H]1O", "outcome": "inactive"}, {"smiles": "Cc1ncc([C@@H](CCCCCCc2ccc3c(n2)NCCC3)CC(=O)O)cn1", "outcome": "inactive"}, {"smiles": "Cn1cc[nH]c1=S", "outcome": "inactive"}, {"smiles": "CCc1ccc(O)c(C(C)(C)C)c1", "AC50": "26.7 µM (active)"}, {"smiles": "CCOc1ccc2[nH]cc(C(=O)NCc3ccccc3)c(=O)c2n1", "outcome": "inactive"}, {"smiles": "O=C(O)c1cccc(C(=O)O)c1", "outcome": "inactive"}, {"smiles": "NC(N)=O", "outcome": "inactive"}, {"smiles": "O=S(=O)(O)c1ccc(N=Nc2c(O)ccc3cc(S(=O)(=O)O)ccc23)cc1", "outcome": "inactive"}, {"smiles": "Cn1c(=O)c2[nH]cnc2n(C)c1=O", "outcome": "inactive"}]}]}
